The panel holds about 83,000 compounds, 20% with a hit somewhere; the sample as a whole holds those more often.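 Activity criterion: percent growth below 10, measured after cells in 96-well plates were exposed to a single compound concentration for 48 hours.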 Active and inactive are the calls of the source.
System: HL-60(TB) leukemia
Assay: NCI-60 one-dose screen, 48 h (100 = growth as untreated, 0 = no growth, -100 = all killed)
Conditions: 10 µM unless noted

Row | Structure (SMILES) | growth
1 | COc1cccc(C(Cc2ccccc2)Nc2ccccc2)c1OC (stereo not given) | 96.3% (inactive)
2 | NC(=O)c1c(NC(=O)c2ccc3ccccc3c2)sc2c1CCC(=O)C2 | 50.9% (inactive)
3 | COc1cc(C2NC(c3ccc(Cl)cc3)C(C)/C(=N/NC(N)=S)C2C)cc(OC)c1OC (stereo not given) | 79.9% (inactive)
4 | c1ccc(Cn2cc(-c3nc4ccccc4s3)c3cccnc32)cc1 | 115% (inactive)
5 | CN(C)Cc1cc(C(C)(C)C)cc(Br)c1O | 123% (inactive)
6 | COc1ccc(OC)c(/C=C2\COc3ccc(O)c(O)c3C2=O)c1 | -11% (active)
7 | C=C1C(=O)O[C@H]2[C@H]1CC/C(COC(=O)/C=C/c1cccnc1)=C\CC[C@@]1(C)O[C@@H]21 | -28% (active)
8 | O=C(Nc1nc(-c2ccccc2Cl)cs1)c1cc(-c2ccc(Br)cc2)nc2ccccc12 | 37.2% (inactive)
9 | C#CCOC(=O)Nc1ccccc1 | 99.7% (inactive)
10 | CN1C2CCC1/C(=C\c1ccc(Cl)cc1)C(=O)/C2=C/c1ccc(Cl)cc1 | 20.3% (inactive)
11 | O=C1COCCN1c1ccc(NCc2cn(Cc3ccc(F)cc3)c3ccccc23)cc1 | 86.9% (inactive)
12 | O=C1CN(CCN2CC(=O)N(Cc3ccccc3)C(=O)C2)CC(=O)N1Cc1ccccc1 | 97.7% (inactive)
13 | O=C1NC(=O)c2c1c1c3ccccc3[nH]c1c1oc3ccc(F)cc3c21 | 99.5% (inactive)
14 | COc1ccc2cc(Cn3cc[n+](Cc4ccc5ccccc5c4)c3)ccc2c1 | -46.6% (active)
15 | Clc1nc(Cl)c2ncn(CC#CCn3cnc4c(Cl)nc(Cl)nc43)c2n1 | -58.3% (active)
16 | O=c1cc(SCc2ccccc2)nc[nH]1 | 82.3% (inactive)
17 | Fc1cnc(NC2CC2)nc1-c1cnc2ccc(N3CCOCC3)cn12 | -15.5% (active)
18 | CC/C=C\C[C@H]1C/C=C2/C(=O)C(Cl)=C[C@@H]2C/C=C\CCCC(=O)O1 | -6.91% (active)
19 | CC1CC(C)(C)OB(OC(C)CC(C)(C)OB2OC(C)CC(C)(C)O2)O1 (stereo not given) | 103% (inactive)
20 | O=C(Nc1ccc2[nH]c3ccccc3c2c1)c1ccccc1Cl | 9.41% (active)

Row | Structure (SMILES) | growth
21 | CCOC(=O)c1c(C)c2c(n1C)CSc1cc(S(=O)(=O)c3ccccc3)c(=O)[nH]c1-2 | 25% [100 µM] (inactive)
22 | Nc1nc(Nc2ccccc2)n[nH]1 | 97.7% (inactive)
23 | N#C/C(=C\c1ccc(C#N)cc1)C(=O)c1ccccc1 | 92.7% (inactive)
24 | O=[N+]([O-])c1cc(S(=O)(=O)Nc2ccccc2)ccc1Cl | 71.3% (inactive)
25 | COc1ccc(CCNC=O)cc1OC | 96.9% (inactive)
26 | CCOC(=O)c1c(Cl)c2c(n1Cc1cc(OC)cc(OC)c1)-c1oncc1CCC2 | 0.728% (active)
27 | O=c1c2cc(Cl)ccc2oc2ccc(OCCCCCN3CCCCCC3)cc12 | 54.2% (inactive)
28 | Clc1ccc(/C=C/c2cc(N3CCOCC3)c3cc(Cl)c(Cl)cc3n2)cc1 | -16.3% (active)
29 | C=CCN1C(=O)c2ccccc2C1=O | 101% (inactive)
30 | O=C1Nc2ccccc2/C1=C/c1ccc[nH]1 | 103% (inactive)
31 | S=C(Nc1ccccc1)N1CCCCC1 | 93.5% (inactive)
32 | CC1(C)NCCC[C@]2(C)[C@H]3C=CC4=C5C[C@](C)(CO)CC[C@]5(C)CC[C@@]4(C)[C@]3(C)CC[C@@H]12 | -52.8% [100 µM] (active)
33 | COc1ccc2c(c1)c(/C(O)=C1\COC(=O)C1=O)cn2Cc1ccc(F)cc1 | 85.6% (inactive)
34 | Cc1oc2c(C)c3oc(=O)cc(C)c3cc2c1CCl | 70.8% (inactive)
35 | CC(C)N(CCOc1ccc(-c2nc3sccn3c2-c2ccnc(S(C)(=O)=O)n2)cc1)C(C)C | 85.8% (inactive)
36 | Cc1cc(C)c([O-])c(CN(C)CCN(C)Cc2cc(C)cc(C)c2[O-])c1.O=C([O-])c1cccc(C(=O)[O-])n1.[Ti+4] | -7.45% (active)
37 | CN1CCN(c2cc3c(cc2F)c(=O)c(C(=O)O)cn3-c2ccc(F)cc2)CC1 | 99.3% (inactive)
38 | O=C(/C=C/c1ccc(C(F)(F)F)cc1)Nc1ccc(C=C2c3ccccc3C(=O)c3ccccc32)cc1 | 11.2% (inactive)
39 | CCCNCC(=O)Nc1ccc(C(=O)OC(C)(C)CC)cc1 | 89.8% (inactive)
40 | O=C(C(=O)c1cc(Br)ccc1O)c1cc(Br)ccc1O | 27.4% (inactive)
